Screens as filed in PubChem BioAssay.
MRP-1 activ = MRP-1 activation. viability increase, % at 10 µM. 0.61% of 140,000 active. H69AR cells + doxorubicin, viability rescue, CellTiter-Glo;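 active means viability gain under doxorubicin at or above a set limit, the compound median plus 3 SD, cut at about 4.7% in these data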;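 further: MRP-1 overexpressing cells given doxorubicin 25 µM after compound pretreatment; 18-22 h compound pretreatment then 72 h with doxorubicin before readout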
CYP2C9 inhib = human CYP2C9 inhibition; P11712; CYP2C9 Supersomes, luciferin-H conversion, luminescence; inhibition, % at 5 µM; 20% of 96,000 active; AID 777;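 active means blocking of liver enzyme CYP2C9 beyond about 50% at 5 µM, limit read from the data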
Target sequence (P11712 whole entry, looked up): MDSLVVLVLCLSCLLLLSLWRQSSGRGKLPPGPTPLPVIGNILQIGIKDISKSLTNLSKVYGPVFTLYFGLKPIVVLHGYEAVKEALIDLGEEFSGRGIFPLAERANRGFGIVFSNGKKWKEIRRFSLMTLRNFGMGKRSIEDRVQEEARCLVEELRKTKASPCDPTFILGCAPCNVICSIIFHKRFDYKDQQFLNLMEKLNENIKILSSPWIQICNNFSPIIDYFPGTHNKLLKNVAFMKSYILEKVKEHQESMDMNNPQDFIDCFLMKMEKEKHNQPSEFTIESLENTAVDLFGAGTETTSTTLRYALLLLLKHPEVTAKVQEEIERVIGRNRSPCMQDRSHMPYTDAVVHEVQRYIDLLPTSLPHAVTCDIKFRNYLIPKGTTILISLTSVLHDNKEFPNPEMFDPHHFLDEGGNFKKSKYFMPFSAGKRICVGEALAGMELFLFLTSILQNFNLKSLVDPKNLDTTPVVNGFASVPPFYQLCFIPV
MRP resist rev = MRP-mediated drug resistance reversal; H69AR cells + 2 uM doxorubicin, CellTiter-Glo, 72 h; differential viability (reversal), % at 10 µM; 0.04% of 85,000 active;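 active means viability drop by adding the cancer drug above about 55%, with treated viability meeting a 40% cutoff, limit read from the data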;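 further: larger differential means the compound sensitizes cells more to doxorubicin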
CYP2C9 act = activators of human CYP2C9. P11712. recombinant CYP2C9, luciferin-H conversion, luminescence; hits give high values; factor 1 = untreated enzyme, 0 = blocked. activation factor at 5 µM. 1.4% of 96,000 active;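 active means activation factor of 2 or more for CYP2C9 at a 5 µM dose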
CYP2C19 inh = inhibitors of human CYP2C19; P33261; CYP2C19 Supersomes, luciferin-H EGE luminescence, 30 min; inhibition, % at 5 µM; 21% of 96,000 active; AID 778;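 active means CYP2C19 inhibition above a set limit at 5 µM in the primary screen, cut at about 50% in these data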
CYP2C19 act = cytochrome P450 2C19 (human) activation; activation factor at 5 µM; 96,000 tested, under 10 active; P33261; recombinant CYP2C19, luciferin-H EGE luminescence; hits give high values; 0 = fully inhibited enzyme, 1 = untreated enzyme;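 active means activation factor of at least 2 at 5 µM in the primary screen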
Large screens that a line does not name were inactive. This is a sample that favours compounds with a hit; in the whole collection about 21% have one here.

C=CCn1c(SCC(=O)c2ccc(Cl)cc2)nnc1-c1ccc2c(c1)OCO2	none (no result: CYP2C9 inhib, MRP resist rev, CYP2C9 act, CYP2C19 inh, CYP2C19 act)
O=[N+]([O-])c1ccc(N/N=C/c2c[nH]c3ccccc23)cc1	CYP2C9 inhib 58.1 (no result: MRP resist rev)
COC(=O)C(C)Sc1nnc(-c2ccncc2)o1 (centres undefined)	CYP2C19 inh 89
COc1cc(C(=O)NC2=NCCS2)cc(OC)c1OC	none (no result: MRP resist rev)
Cc1csc(NC(=O)c2cc3c(s2)CCCCC3)n1	none
O=C(CCn1c(=O)[nH]c2ccsc2c1=O)N(CCc1ccccc1)Cc1ccccc1	CYP2C9 inhib 65, CYP2C19 inh 65
O=C(Nc1ccccc1)c1ccncc1	none
CSc1n[nH]c(NCc2ccccc2)n1	none
O=C(NCC1COc2ccccc2O1)C1CCCN(S(=O)(=O)c2cccc3nsnc23)C1 (centres undefined)	CYP2C9 inhib 61, CYP2C19 inh 54
Cn1c(-c2ccc(F)cc2)cnc1SCC(=O)N1CCCCC1	CYP2C19 inh 62
CN1CCN(c2ccc([N+](=O)[O-])cc2/C=N/NC(=O)c2cccc([N+](=O)[O-])c2)CC1	none (no result: CYP2C9 inhib, MRP resist rev, CYP2C9 act, CYP2C19 inh, CYP2C19 act)
CCCCn1cnc2cc(NCc3cccc(OC)c3O)ccc21	none
CCn1c(-c2ccccc2Cl)nn(CC(=O)Nc2cc(Cl)ccc2Cl)c1=S	CYP2C19 inh 88.6 (no result: MRP resist rev)
c1ccc(N2CCN(c3cnc4ccccc4n3)CC2)cc1	CYP2C19 inh 51
Cc1ccc(Cn2nnc3c(=O)n(Cc4ccccc4C)cnc32)cc1	none
Cc1ccc2c(c1)C(c1ccc(F)cc1)N(C(=O)c1cc3ccccc3oc1=O)CC(=O)N2 (centres undefined)	none (no result: CYP2C9 inhib, MRP resist rev, CYP2C9 act, CYP2C19 inh, CYP2C19 act)
O=C(NCC1COc2ccccc2O1)c1ccc(Cl)cc1 (centres undefined)	CYP2C19 inh 74
CN1C(=O)c2cccc3c(S(=O)(=O)Nc4ccccn4)ccc1c23	none (no result: CYP2C9 inhib, CYP2C9 act, CYP2C19 inh, CYP2C19 act)
COc1ccc(CC(=O)Nc2ccc(-c3nnc(-c4ccccc4)o3)cc2)cc1OC	none
O=S(=O)(c1ccc(Nc2ccc3c(c2)OCO3)nc1)N1CCOCC1	CYP2C9 inhib 78
O=C(NC(NC(=O)c1ccccc1)c1ccccc1)c1ccccc1	none
COc1cccc(NC(=S)N2CCC(N(C)CC3CCCO3)CC2)c1 (centres undefined)	none (no result: CYP2C9 inhib, MRP resist rev, CYP2C9 act, CYP2C19 inh, CYP2C19 act)
COc1ccc(NCC(=O)Nc2ccc(C#N)cc2)cc1Cl	CYP2C9 inhib 69, CYP2C19 inh 69 (no result: MRP resist rev)
O=S(=O)(Cc1nc2ccccc2s1)c1ccccc1	CYP2C9 act 2.3
Cc1ccc(N(CC(=O)Nc2ccc(S(=O)(=O)N3CCOCC3)cc2)S(C)(=O)=O)cc1C	CYP2C9 inhib 98.0, CYP2C19 inh 77.0
Cc1nn(Cc2ccc(Cl)c(Cl)c2)c(C)c1NC(=O)c1cn(-c2ccccc2)nc1-c1ccccc1	CYP2C9 inhib 90 (no result: MRP resist rev)
Cc1ccc2c3c1C1(C(=O)N3C(C)(C)CC2C)C(C#N)=C(N)Oc2cc(O)ccc21 (centres undefined)	CYP2C9 inhib 89.3, CYP2C19 inh 69.7
O=C1O/C(=C/C(=O)N2CCOCC2)c2ccccc21	none (no result: CYP2C9 inhib, CYP2C9 act, CYP2C19 inh, CYP2C19 act)
CCN(CC)S(=O)(=O)c1ccc2nnn(OCC(=O)Nc3cccc(C#N)c3)c2c1	CYP2C9 inhib 97, CYP2C19 inh 94
CCOC(=O)c1cnc(SCc2nc(N)nc(Nc3ccc(C)cc3)n2)nc1N	CYP2C9 inhib 54, CYP2C19 inh 54
CCOc1cccc(OCCOCCn2cnc3ccccc3c2=O)c1	CYP2C9 inhib 86, CYP2C19 inh 94
Cc1ccc(C(=O)NC(c2ccccc2)C(Cl)Cl)cc1 (centres undefined)	none (no result: CYP2C9 inhib, MRP resist rev, CYP2C9 act, CYP2C19 inh, CYP2C19 act)
O=C(CSc1ncc(-c2ccccc2)n1CC1CCCO1)N1CCCCC1 (centres undefined)	CYP2C19 inh 58
C=CCSc1nc(NC)c2sccc2n1	CYP2C9 act 2.5 (no result: MRP resist rev)
[O-][n+]1c2c(c3c4non(O)c4ccc31)CCCC2	none
O=C(c1ccc(Br)o1)N1CCN(c2ccccn2)CC1	CYP2C9 inhib 77, CYP2C19 inh 90
O=c1[nH]c(=O)n(Cc2ccco2)c2c1C(C(F)(F)F)(C(F)(F)F)N=C(Cc1ccccc1)N2	CYP2C9 inhib 76
Cc1cc(C(=O)CN2C(=O)NC(c3ccccc3)(c3ccccc3)C2=O)c(C)n1Cc1ccco1	CYP2C9 inhib 62
CCC(C)[C@@H](C(=O)Nc1ccc2c(c1)OCO2)N1Cc2ccccc2C1=O (some centres undefined)	CYP2C9 inhib 50.7, CYP2C19 inh 68.7
